Assay outcomes from PubChem BioAssay.
PGK inhibitor = T. brucei PGK inhibition; P07378; Potency, µM (doses to about 57.5 µM), for inactives: at the top dose activity change, negative = inhibition, hits mostly inhibitors; PGK/GAPDH coupled, Kinase-Glo luminescence, 60 min; AID 602233; 0.043% of 380,000 active; note: % is set by controls: 0 for no effect and ±100 for the full control effect; nearly all actives have a fitted effect of over 60% in size
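Luminescent ATP detection (Kinase-Glo Plus) follows a 60-minute room-temperature incubation, with wells lacking PGK as controls. Buffer: 100 mM TEA (pH 7.6), 5 mM MgCl2, 0.01% Tween-20. Coupling enzyme GAPDH (100 nM final) supplies unstable 1,3-BPG in-well.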
Rango release inh = prevents RanGTP from dissociating the Rango-importin beta complex; O95149+P62826; Biochemical FRET Rango-importin beta, RanGTP-induced dissociation; Potency, µM (top dose mostly 46.1 µM), for the others: top-dose activity change, negative = inhibition; 0.071% of 340,000 active; AID 540253; calls by dose curve; note: % of control where 0% means no effect; nearly all actives have a fitted effect of over 45% in size
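Quantitative HTS using a FRET biosensor: 0.1 uM Rango, 0.25 uM importin beta, 0.6 uM Ran, 2 mM GTP, 0.2 uM RCC1 final, PBS with DTT, Tween-20 and BSA. Post-read taken 45 min after Ran addition.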
PKM2 activator = activators of human pyruvate kinase M2; P14618; purified PKM2, Kinase-Glo ATP luminescence, activation; response scale: 0% is enzyme alone, no compound; Potency, µM (top dose mostly 57.5 µM), inactives show at the top dose activation, most hits filed as activators; 0.34% of 260,000 active; note: % is set by controls: 0 for no effect and ±100 for the full control effect; nearly all actives have a fitted effect of over 55% in size
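Purified hPK-M2 (>95% pure) converted ADP (0.1 mM final) to ATP with 0.5 mM PEP in 50 mM imidazole pH7.2, KCl, MgCl2, Tween 20, BSA; 1 h at room temperature. ATP detected by Kinase-Glo luminescence.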
ELG1 DNA repair = inhibitors of ELG1-dependent DNA repair in HEK293T cells; HEK293T ELG1-luciferase reporter, luminescence, 16 h; DNA damage induced by 5-fluorouridine; 2.3% of 330,000 active; AID 504467; Potency, µM (top dose mostly 46.1 µM), without a hit: at the top dose activity change, negative = inhibition, hits mostly inhibitors; note: % is set by controls: 0 for no effect and ±100 for the full control effect; nearly all actives have a fitted effect of over 55% in size
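HEK293T cells expressing luciferase-tagged ELG1 (2,000/well) received 5-Fluorouridine plus compound or DMSO for 16 hr at 37 °C. Luciferase was read by ONE-Glo luminescence after 30 min at room temperature.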
Rango complex inh = Rango-importin beta binding inhibition | Q14974 | Rango CFP/YFP FRET sensor + importin beta, 45 min | Potency, µM (titrated, usually from 92.2 µM), for inactives: at the top dose inhibition of complex formation | 0.031% of 340,000 active; calls by dose curve;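 note: 0% = DMSO wells and 100% = buffer wells lacking importin beta; nearly all actives have a fitted effect of over 15% in size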
Target sequence (Q14974 whole entry, looked up): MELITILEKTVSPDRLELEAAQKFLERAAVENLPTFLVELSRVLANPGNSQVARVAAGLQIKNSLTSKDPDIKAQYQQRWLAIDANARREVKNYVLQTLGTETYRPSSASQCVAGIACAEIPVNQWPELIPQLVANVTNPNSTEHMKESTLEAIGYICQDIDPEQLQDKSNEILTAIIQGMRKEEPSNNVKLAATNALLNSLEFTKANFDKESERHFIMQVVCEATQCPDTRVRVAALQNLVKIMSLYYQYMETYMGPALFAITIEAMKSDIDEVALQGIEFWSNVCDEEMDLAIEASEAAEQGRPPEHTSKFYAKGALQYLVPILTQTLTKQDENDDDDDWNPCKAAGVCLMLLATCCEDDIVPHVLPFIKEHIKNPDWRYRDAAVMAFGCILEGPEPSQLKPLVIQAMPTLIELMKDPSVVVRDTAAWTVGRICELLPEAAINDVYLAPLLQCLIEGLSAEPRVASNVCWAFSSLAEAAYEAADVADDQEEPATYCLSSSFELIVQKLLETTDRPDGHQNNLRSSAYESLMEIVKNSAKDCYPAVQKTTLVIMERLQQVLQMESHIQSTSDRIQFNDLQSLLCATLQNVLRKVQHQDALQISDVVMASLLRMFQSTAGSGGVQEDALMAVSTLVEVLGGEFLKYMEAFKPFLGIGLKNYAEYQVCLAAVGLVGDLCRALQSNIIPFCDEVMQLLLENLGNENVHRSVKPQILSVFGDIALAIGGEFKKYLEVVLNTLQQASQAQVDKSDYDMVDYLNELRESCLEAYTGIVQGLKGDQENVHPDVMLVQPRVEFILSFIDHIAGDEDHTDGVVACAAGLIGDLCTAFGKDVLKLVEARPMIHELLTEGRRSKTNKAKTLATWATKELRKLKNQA
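FRET biosensor (snurportin 1 IBB flanked by EYFP and cerulean), 50 nM, with compound 5 min, then 0.125 microM importin beta in PBS, 1 mM DTT, 0.02% Tween-20, 0.1% BSA. CFP/YFP ratio read after 45 min at room temperature; pre-read flags interference.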
Tb PFK inh-1 = inhibitors of T. brucei phosphofructokinase | AID 485367 | Potency, µM (highest dose often 57.5 µM), without a hit: at the highest dose activity, negative = inhibition, most hits filed as inhibitors | 0.17% of 330,000 active | O15648 | T. brucei PFK, ADP-Glo luminescence;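 note: 0% = uninhibited 1x PFK enzyme wells and -100% = no-enzyme wells; nearly all actives have a fitted effect of over 60% in size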
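PFK 1.25 nM, F6P 0.5 mM, ATP 0.1 mM, 0.1 M TEA pH 8.0, 5 mM MgCl2, 0.01% Tween20, 0.1% BSA; 45 min RT. ADP-Glo readout. qHTS titration up to 57 uM; curves fitted, compounds curve-classed.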
TbPFK ATP = orthogonal confirmation of T. brucei phosphofructokinase inhibitors; shares compounds with Tb PFK inh-1; Potency, µM (top dose mostly 57.5 µM), for the others: at the highest dose inhibition; 47% of 1,100 active; AID 504636; Tb PFK enzyme, ATP depletion, Kinase-Glo Plus luminescence; calls by dose curve; note: nearly all actives have a fitted effect of over 60% in size
Tb PFK inh-2 = T. brucei PFK enzyme inhibition, hit validation; shares compounds with Tb PFK inh-1; purified T. brucei PFK, ADP-Glo luminescence, 45 min; Potency, µM (highest dose often 57.5 µM), without a hit: at the highest dose activity change, negative = inhibition, actives largely listed as inhibitors; 41% of 1,100 active; AID 504637;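 note: plate controls were full PFK enzyme control for no effect and no enzyme control for full effect; nearly all actives have a fitted effect of over 60% in size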
Numbers without * were called inactive; i = inactive; u = inconclusive; x = no result shown. Hits are enriched below; roughly 2.4% of the tested compounds scored in any of these assays. Unless noted, calls come from the whole dose curve; as a rule, active = well fitted curve in the direction sought with a large enough effect; inconclusive = small, poorly fitted or top-dose-only effect, or another doubt; inactive = no such curve, though single readings can be large; an effect the other way counts as inactive or inconclusive. Potency is the fitted concentration of half-maximal effect.

SMILES	PGK inhibitor	Rango release inh	PKM2 activator	ELG1 DNA repair	Rango complex inh	Tb PFK inh-1	TbPFK ATP	Tb PFK inh-2
COc1cccc(CNc2ccc(F)c(Cl)c2)c1	x	33%	5%	u	-4%	24µM*	11µM*	17µM*
COc1cc(-c2nnc(SCc3cc(=O)oc4cc(O)c(O)cc34)o2)cc(OC)c1OC	u	u	u	u	u	u	1.7µM*	1.5µM*
COc1cccc(/C=C/c2nc3ccccc3c(=O)n2-c2ccc(Cl)cc2)c1OC	8%	x	x	x	x	x	x	x
O=C(Nc1ccc2nc(-c3cccs3)c(-c3cccs3)nc2c1)NC1CC1	0%	u	4%	u	u	-1%	x	x
CNCc1ccccc1Sc1cc(O)ccc1O	-6%	-9%	u	4%	1%	u	3.4µM*	8.5µM*
Cc1ccc(Cl)cc1NC(=O)C[n+]1ccc(Cc2ccc([N+](=O)[O-])cc2)cc1	7%	2%	4%	u	1%	u	u	u
Cc1cc(SCc2sc(-c3ccc(C(F)(F)F)c(F)c3)nc2C)ccc1OCC(=O)O	x	x	0%	x	x	x	x	x
CC(C)c1ccc(N2C(=O)NC(=O)/C(=C/C=C/c3ccco3)C2=O)cc1	7%	u	17%	u	u	-20%	x	x
COc1ccc(NC(=O)Cn2c3ccccc3c3nc4n(c(=O)c32)CCS4)cc1	i	0%	x	u	-2%	-1%	x	x
COc1ccc(NC(=O)C(=O)NNC(=O)c2cccs2)cc1	-2%	-4%	3%	25%	u	u	-28%	u
C/C(=N\NC(=O)C(C)Nc1cccc(Cl)c1)c1ccc([N+](=O)[O-])cc1 (stereo not drawn)	-9%	-6%	-3%	9%	-1%	u	u	u
CCCOP(=O)(OCCC)C(Nc1ccc(C(C)C)cc1)c1ccc([N+](=O)[O-])cc1 (stereo not drawn)	2%	-6%	-4%	u	-3%	-3%	x	x
COc1cccc(OC)c1-c1nn2c(-c3cc(-c4ccccc4)n[nH]3)nnc2s1	-12%	9%	-1%	u	0%	u	-22%	u
O=C(Nc1ccc(Cl)c([N+](=O)[O-])c1)c1ccncc1	-3%	-7%	-9%	-19%	-1%	u	u	u
CCCCc1ccc(-n2nnnc2SCC(=O)Nc2cc(OC)c([N+](=O)[O-])cc2C)cc1	-1%	-6%	0%	3%	-2%	u	7%	-2%
Cc1cc(C)n2nc3nc(N4CCCCC4)nc(-c4ccco4)c3c2n1	-4%	-29%	6%	u	u	u	9%	-2%
O=C(COc1ccc2ccccc2c1)N1CCN(CC2CC3C=CC2C3)CC1 (stereo not drawn)	-1%	-7%	5%	-4%	3%	1%	x	x
CCOP(=O)(OCC)c1cc(C)c(O)c(C(C)(C)C)c1	-3%	-8%	0%	-3%	1%	-1%	x	x
CC1(C)CC(=O)C2=C(C1)NC(=O)C21C(C(=O)OC(C)(C)C)=C(N)Oc2ccc(Br)cc21 (stereo not drawn)	0%	-8%	-4%	-7%	0%	-2%	x	x
Cc1ccc(NC(=O)CN(C)C(=O)c2cccc(-n3cccc3)c2)cc1	u	7%	x	4%	-3%	u	u	u
Cc1ccc(C)c(CN2C(=O)c3ccccc3Sc3ccc(C(=O)N4CCC5(CC4)OCCO5)cc32)c1	9%	x	x	x	x	x	x	x
COc1cc(/C=C/c2sc3ccccc3[n+]2CCCS(=O)(=O)[O-])ccc1O	u	u	-62%	-11%	u	12µM*	-25%	u
